Consider 64 compounds from PubChem BioAssay AID1446 (The Scripps Research Institute Molecular Screening Center, 2008).

In all, about 220,000 compounds went through this assay and about 2,400 (1.1%) were called active.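 The calls were made as follows: active = inhibition above the campaign mean plus 3 SD over all tested compounds (cut at about 24% in these data); inactive = the rest.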 The sample as a whole holds a higher share of actives than the screen did.

A short description of this test: viability loss in Ba/F3 EpoR-JAK2V617F cells – cell-based, luminescence, JAK2V617F inhibitor project, primary screen (AID 1446).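 Also: cytokine-independent growth of Ba/F3 cells driven by EpoR plus mutant JAK2; 0% = DMSO-treated cells and 100% = JAK inhibitor I control.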 Conditions: ATP luminescence, at 5.6 µM, stronger effect = higher value.
In general, inhibition refers to the relative decrease from the control value, in per cent. As for `COc1cc(OC)cc(C(=O)N[C@H](C(=O)OCC(=O)NC(C)c2ccccc2)C(C)C)c1` (some centres undefined), the inhibition is -0.99% (inactive).
The figure for `Cc1nn(-c2ccccc2)c(C)c1NC(=O)CCl` is 3.19% (inactive); for `O=C(CN1CCN(S(=O)(=O)c2ccc(Br)cc2)CC1)Nc1ccccc1C(=O)c1ccccc1` it is -3.02% (inactive); for `O=C(NC1CCCCC1)c1cc(C2CC2)on1` it is -4.7% (inactive).
The value for `Clc1ccc(C[n+]2cc(-c3ccc(Cl)cc3)n3c2CCC3)cc1` was 50.1% (active); that for `COc1ccc(C(=O)Nc2ccc(N3CCC(C)CC3)cc2)cc1Br` was 1.71% (inactive); that for `Cc1ccc(S(=O)(=O)Nc2ccc3ncccc3c2)cc1` was 32.3% (active).
The value for `CC(C)CC(COCc1ccc(Cl)cc1)N1CCN(C(=O)c2ccc(C(F)(F)F)cc2)CCC1=O` (centres undefined) was -1.84% (inactive).
As to `CC(C)(C)c1cc(P(=O)(c2ccccc2)c2ccccc2)ccc1O`, the inhibition is -0.07% (inactive).
On to `CCC(=O)N1CCCc2ccccc21`, for which the inhibition is -4.91% (inactive).
On to `O=C(c1cn(-c2ccccc2)nc1-c1cc2ccccc2oc1=O)N1CCOCC1`, for which the inhibition was -0.6% (inactive).
The value for `O=C(Nc1cccc([N+](=O)[O-])c1)Nc1ccc(Cl)cn1` was -2.62% (inactive).
The value for `Cc1cc2ccccn2c1C(=O)c1cccc(S(=O)(=O)N2CCOCC2)c1` was -0.04% (inactive); that for `CCC(C)C(=O)Nc1cc([N+](=O)[O-])ccc1Cl` (centres undefined) was -3.84% (inactive); that for `O=C(NNc1ccccn1)c1ccc(Cl)nc1` was -0.88% (inactive).
The figure for `CCCCNc1nc2c(c(=O)n(C)c(=O)n2C)n1Cc1cccc(OC)c1` is 52.4% (active); for `COc1cc2c(cc1/C=C1/NC(=O)N(c3ccccc3)C1=O)OCO2` it is 0.39% (inactive); for `Cc1ccc(N2C(=O)CN=C2Nc2nc(C)cc(C)n2)cc1` it is -0.62% (inactive).
For `Cc1coc(C)c1C(=O)CC1(O)C(=O)N(C)c2ccc(Cl)cc21` (centres undefined), the inhibition is 2.68% (inactive).
The value for `Nc1nnc(SCC(=O)OCc2ccc(Cl)c(Cl)c2)s1` was 1.09% (inactive); that for `CCCn1c(NC(=O)C23CC4CC(CC(O)(C4)C2)C3)nc2ccccc21` was 53% (active).
The figure for `Cc1ccc(C2=NN(C)c3nc4ccccc4n3C2)cc1` is 56.8% (active); for `O=C(COC(=O)c1ccc(O)cc1)Nc1nccs1` it is 0.51% (inactive).
The value for `Cc1onc(NC(=O)c2ccc([N+](=O)[O-])o2)c1Br` was 2.15% (inactive).
Turning to `CSc1ccc(CN2C(=O)NC3(CCCCCC3)C2=O)cc1`, the inhibition is -4.13% (inactive).
The figure for `CC(C)(CCl)C(=O)Nc1ccc(Sc2ccc(F)cc2)cc1` is -2.48% (inactive).
The value for `COc1ccccc1N=Cc1c(O)c2ccccc2oc1=O` was 5.52% (inactive); that for `Cc1ccc(S(=O)(=O)C2(S(=O)(=O)c3ccc(C)cc3)CCCC2)cc1` was 30.1% (active).
The figure for `COC(=O)Cc1ccc(N(Cc2ccccc2F)S(=O)(=O)c2ccc(Br)cc2)cc1` is -1.26% (inactive); for `CCOc1ccc(-n2c(O)c(/C=N/Nc3nnc(C)c(=O)[nH]3)c3ccccc3c2=O)cc1` it is -1.02% (inactive).
As to `COC(=O)Cn1c(O)c(N=NC(=O)OC)c2ccccc21`, the inhibition was -2.09% (inactive).
The figure for `O=c1oc2ccccc2cc1-c1csc(Nc2ccc(O)cc2)n1` is 70.4% (active).
In the case of `O=C1N/C(=C/c2cccn2-c2ccccc2)C(=O)N1c1cccc(Cl)c1`, the inhibition was 51.8% (active).
On to `Nc1ccc2nn(-c3ccc(Cl)cc3)nc2c1`, for which the inhibition is -0.91% (inactive).
The value for `CC(=O)N1CCN(S(=O)(=O)c2c(F)cc(F)c(Cl)c2F)CC1` was -1.72% (inactive); that for `COc1ccc(CC(=O)NCc2nnc(SCC(=O)Nc3nccs3)n2C)cc1` was -0.03% (inactive).
In the case of `COc1ccc(C(=O)CN(C(=O)c2ccc(Cl)cc2)N2C(=O)c3ccccc3C2=O)cc1`, the inhibition was 0% (inactive).
The value for `COc1ccc(C(=O)NNC(=S)NC(=O)c2ccccc2[N+](=O)[O-])cc1` was 0.22% (inactive); that for `COc1ccc2c(Cl)c(C(=O)NCc3ccco3)sc2c1` was -3.38% (inactive); that for `CC(=O)Nc1ccc(/C(C)=N/NC(=O)CN(c2ccccc2Br)S(C)(=O)=O)cc1` was -0.87% (inactive).
The value for `CC(=O)Nc1cccc(OCC(=O)/C=C2\N(C)c3ccccc3C2(C)C)c1` was 37.5% (active).
The value for `COc1cccc(OC)c1C(=O)Nc1ccc(N2CCCCC2)cc1` was -0.78% (inactive); that for `C/C(=N\NC(=O)c1cccc(N2CCCC2=O)c1)c1ccc(N)cc1` was 0.87% (inactive); that for `CCN(CC)c1ccc(/C=N/Nc2nc(C)cc(C)n2)c(O)c1` was 2.26% (inactive).
Take `CCCCC1S/C(=N/N=C/c2cccs2)NC1=O` (centres undefined): the inhibition was 1.12% (inactive).
In the case of `CCC1CCCCN1CCCNC(=O)c1cc2c(Cl)nc3ccccc3c2s1` (centres undefined), the inhibition is 58.8% (active).
The value for `CC(C)NC(=S)N1CCN(S(C)(=O)=O)CC1` was -5.62% (inactive).
The figure for `Nc1ccc(Oc2ccc(Cl)cc2)cc1` is 7.34% (inactive); for `Cc1ccc(S(=O)(=O)NCCC(c2ccccc2)c2ccccc2)cc1C(=O)O` it is 0.73% (inactive).
The figure for `CN(CC(=O)Nc1cccc(F)c1)CC(=O)Nc1cccc([N+](=O)[O-])c1` is 1.69% (inactive); for `CC(NC(=O)c1cccc2ccccc12)c1ccc2c(c1)CCCC2` (centres undefined) it is 64.5% (active).
As to `COc1ccc(NC(=O)CN2C(=O)CSC2=O)cc1`, the inhibition is -1.19% (inactive).
The figure for `CC(=O)Nc1nc2ccccc2n1Cc1ccc(C)cc1` is -2.63% (inactive).
The figure for `CCOC(=O)c1cc(-c2nnc(-c3cc(OC)c(OC)c(OC)c3)o2)c(C)nc1C` is 0.18% (inactive); for `C/C(=N\NC(N)=S)c1cccnc1` it is -4.73% (inactive); for `COc1ccc(NS(=O)(=O)c2ccc(NC(=O)c3ccc(N(C)S(C)(=O)=O)cc3)cc2)cc1` it is 22.6% (inactive).
The value for `Cc1onc(-c2ccc(Cl)cc2)c1-c1ccnn1S(=O)(=O)c1ccc(Cl)cc1` was -1.9% (inactive).
As for `O=C(CSc1nnc(SCc2ccc(F)cc2)s1)Nc1ccc(C(=O)O)cc1`, the inhibition is -3.83% (inactive).
The value for `Cc1ccc(NC(=O)OCc2cncs2)cc1` was 4.29% (inactive); that for `O=C(Nc1cccc(F)c1)c1ccc(S(=O)(=O)N2CCCC2)cc1` was 2.9% (inactive).
The value for `CC(C)(C)c1ccc(Oc2ccc(N)cc2)cc1` was 33.3% (active).
The figure for `CC[C@H]1CN2CCc3cc(OC)c(OC)cc3[C@@H]2C[C@@H]1C[C@H]1NCCc2cc(OC)c(OC)cc21` is 101% (active); for `C=CCNc1scc(-c2ccccc2)[n+]1CC=C` it is -1.89% (inactive); for `CCN1/C(=C/C(=S)Nc2ccccc2)Sc2ccccc21` it is -4.02% (inactive).
